Test results reported in PubChem BioAssay AID2283127 (EPA ToxCast).
Records with an inconclusive call do not appear. Calls of active or inactive are those of the source. Rule for the calls: active = hit-call score of the fitted dose curve at least 0.9, where 1 is the maximum; inconclusive = response in the unintended direction; inactive = score below 0.9.

target: human AKT serine/threonine Kinase 3 (AKT3), AKT3 (gene 10000) (UniProt Q9Y243); assay: NVS_ENZ_hAKT3: NovaScreen (NVS) Enzymatic Assay for human AKT serine/threonine Kinase 3 (AKT3)
Sequence (Q9Y243 whole entry, looked up): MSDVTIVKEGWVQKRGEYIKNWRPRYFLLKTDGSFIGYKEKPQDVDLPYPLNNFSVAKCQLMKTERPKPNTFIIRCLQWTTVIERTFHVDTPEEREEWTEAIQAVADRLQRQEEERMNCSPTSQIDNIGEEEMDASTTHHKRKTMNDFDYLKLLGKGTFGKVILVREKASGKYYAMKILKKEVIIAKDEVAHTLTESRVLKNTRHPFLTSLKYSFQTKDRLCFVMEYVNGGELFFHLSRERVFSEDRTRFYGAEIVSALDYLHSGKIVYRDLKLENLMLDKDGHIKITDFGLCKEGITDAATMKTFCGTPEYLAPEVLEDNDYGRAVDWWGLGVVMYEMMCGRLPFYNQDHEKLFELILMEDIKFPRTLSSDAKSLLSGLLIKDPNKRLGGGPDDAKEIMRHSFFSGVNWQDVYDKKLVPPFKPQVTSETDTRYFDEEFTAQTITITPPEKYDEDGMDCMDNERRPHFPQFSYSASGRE
Method: NVS_ENZ_hAKT3 is a biochemical, single-readout assay that uses extracted gene-proteins in a cell-free assay. Measurements were taken 1 hour after chemical dosing in a 384-well plate.NVS_ENZ_hAKT3 is one of one assay component(s) measured or calculated from the NVS_ENZ_hAKT3 assay. It is designed to make measurements of enzyme activity, a form of enzyme reporter, as detected with fluorescence intensity signals by Fluorescence and electrophoretic mobility shift technology.Data from the assay component NVS_ENZ_hAKT3 was analyzed into 1 assay endpoint. This assay endpoint, NVS_ENZ_hAKT3, was analyzed in the positive analysis fitting direction relative to DMSO as the negative control and baseline of activity. Using a type of enzyme reporter, loss-of-signal activity can be used to understand changes in the enzymatic activity as they relate to the gene AKT3. Furthermore, this assay endpoint can be referred to as a primary readout, because this assay has produced multiple assay endpoints where this one serves a enzymatic activity function. To generalize the intended target to other relatable targets, this assay endpoint is annotated to the kinase intended target family, where the subfamily is serine/threonine kinase. […]

| Structure (SMILES) | AC50 | outcome |
| --- | --- | --- |
| S=C([S-])NCCNC(=S)[S-].[Mn+2] | 25 µM (active) |  |
| CN(C)C(=S)SSC(=S)N(C)C |  | inactive |
